Experimental data taken from ChEMBL document CHEMBL1157539, “Thousands of chemical starting points for antimalarial lead identification” (Nature, 2010).

The compounds below were run on Plasmodium falciparum (assay: GSK_TCMDC: Inhibition of Plasmodium falciparum 3D7 in whole red blood cells, using parasite LDH activity as an index of growth. Test compounds present at 2uM).
Type: functional

SMILES | Inhibition
CC(C(=O)Nc1ccc(Br)cc1Br)N1CCN(C(=O)c2ccco2)CC1 (stereo unspecified) | 91%
Clc1ccccc1C=NN=c1cc[nH]c2ccccc12 | 100%
CO/C(=C\C=C\c1cc2cc(Cl)c(Cl)cc2[nH]1)C(=O)NCCCN1CCN(c2cccc(CCCO)c2)CC1 | 90%
Cl.N=C(N)NN=Cc1ccc2ccc3ccccc3c2c1 | 100%
COc1cccc(-c2nn(C)c3sc(C(=O)NCCN(C)Cc4ccccc4)cc23)c1 | 92%
CCCC[C@H](NC(=O)OC(C)(C)C)C(=O)Nc1ccc(Cc2ccc(NC(=O)[C@H](CCCC)NC(=O)OC(C)(C)C)cc2)cc1 | 95%
COc1ccc2nccc([C@@H](O)CN3CCC(NCc4cc5cc(OC(F)(F)F)ccc5[nH]4)CC3)c2c1.O=C(O)C(=O)O | 100%
Fc1ccc2[nH]c(-c3ccc(-c4ccc(CN5CCN(c6ccncc6)CC5)cc4)cc3)nc2c1.O=C(O)C(F)(F)F | 100%
CN(C)CCOc1ccc(-c2cc(-c3ccc(Cl)c(O)c3)c(-c3ccncc3)o2)cc1.Cl | 100%
Cc1ccccc1CNc1noc(-c2sccc2Br)n1 | 99%
CC(C)(CNCc1cccc(Oc2cccc(C(F)(F)F)c2)c1)c1nc(-c2ccnc(N)n2)c(-c2ccc(Cl)c(O)c2)[nH]1.Cl | 99%
COc1ccc(CN(C)CCCc2ccc(NC(=O)c3cccc4c(=O)c5cccc(F)c5[nH]c34)cc2)cc1OC | 100%
CC(CCc1ccccc1)NCC(O)c1cccc(C(F)(F)F)c1.Cl (stereo unspecified) | 99%
Cc1ccc(-c2nnc3c4ccccc4c(C)nn23)cc1S(=O)(=O)N1CCN(CCO)CC1 | 85%
Cc1noc(C)c1-c1cccc(CNCc2cccc(-c3csc(-c4nc5ccccc5[nH]4)c3)c2)c1.O=C(O)C(F)(F)F | 100%
Cc1cnc(Nc2ccccc2)nc1N[C@@H](CCCN)C(=O)Nc1ccccc1.O=C(O)C(F)(F)F | 100%
COc1ccc(CCNc2nc(N)c3cc(OC)c(OC)cc3n2)cc1.Cl | 100%
COC(=O)c1cccc(CNCc2ccc(-c3ccc(-c4nc5cc(F)ccc5[nH]4)cc3)cc2)c1.O=C(O)C(F)(F)F | 100%
CCc1cn2c3c(cc(C(=O)N[C@@H](Cc4ccccc4)[C@H](O)CNC4CCCCC4)cc13)N(CC)S(=O)(=O)CC2.O=CO | 98%
Cc1ccn2cc(-c3ccc(NC(=O)c4ccc(Br)o4)cc3)nc2c1 | 98%
Cc1ccc(C(NC(=O)Cc2ccccc2)c2ccc3cccnc3c2O)cc1 (stereo unspecified) | 94%
Nc1ncnc2cc(-c3cccc(NC(=O)Nc4ccccc4)c3)sc12 | 94%
CCOc1ccc(C(Cc2ccccc2)NC(=O)c2cccnc2)cc1OCC (stereo unspecified) | 100%
Cc1cc(NCC(C)C)c2[nH]nc(-c3ccccc3)c2n1 | 99%
CN(C)CCOc1ccc(-c2cc(-c3ccncc3)c(-c3ccc(Cl)c(O)c3)[nH]2)cc1.Cl | 98%
CCN(CC)c1nc(Nc2cc(C)ccc2C)nc(Nc2ccccc2O)n1 | 100%
Cn1nccc1C(=O)NCCNCc1ccc(-c2ccc(-c3nc4cc(C(F)(F)F)ccc4[nH]3)s2)cc1.O=C(O)C(F)(F)F | 100%

The compounds below were run on Plasmodium falciparum (assay: GSK_TCMDC: Inhibition of Plasmodium falciparum Dd2 in whole red blood cells, using parasite LDH activity as an index of growth. Test compounds present at 2uM).
Type: functional

SMILES | Inhibition
O=C(/C=C/c1ccc(C(F)(F)F)cc1)NCCCCCN1CCCN(C(=O)Nc2ccc(Cl)c(C(F)(F)F)c2)CC1 | 31%
COc1cc(C)c(NC(=O)c2cccc3c(=O)c(C)c(-c4ccccc4)oc23)cc1OC | 32%
Cl.O=C1Nc2ccc3ncccc3c2/C1=C/Nc1ccc(N2CCN(CCO)CC2)cc1 | 55%
OC(CNCCc1ccccc1)Cn1c2ccc(Cl)cc2c2cc(Cl)ccc21 (stereo unspecified) | 96%
CC(C)CCNC(=O)[C@@H]1[C@H]2C(=O)N(C3CCCCC3)C(=O)[C@H]2[C@H]2C=C[C@@H]3C(c4ccc(C(C)(C)C)cc4)=NO[C@@H]3N21 | 48%
Cc1[nH]c(C)c(-c2ccc(OCCn3cnc(Cl)c3Cl)cc2)c(=O)c1Br | 35%
CCCCCOc1ccc(C(O)C(CCC(CN2CCCCCC2)C(O)c2ccc(OCCCCC)cc2)CN2CCCCCC2)cc1.Cl (stereo unspecified) | 93%
CS(=O)(=O)CCNCc1cccc(-c2cc3c(Nc4ccc5c(cnn5Cc5ccccc5)c4)ncnc3s2)c1.O=C(O)C(F)(F)F | 100%
O=[N+]([O-])c1cccc(NC(=S)N2CCCN(Cc3ccc(C(F)(F)F)cc3)CC2)c1 | 49%
CC1CN(Cc2ccc(-c3ccc(-c4nc5ccccc5[nH]4)cc3)cc2)CC(C)O1.O=C(O)C(F)(F)F (stereo unspecified) | 96%
CCc1cccc2c(C#N)cn(CC(=O)Nc3ccc(OC)cc3)c12 | 76%
CC(C)c1sc(N2CCN(C)CC2)nc1C(=O)Nc1ccc(F)cc1C(F)(F)F.O=C(O)C(F)(F)F | 99%
CC(C(=O)Nc1ccc(Br)cc1Br)N1CCN(C(=O)c2ccco2)CC1 (stereo unspecified) | 84%
Clc1ccccc1C=NN=c1cc[nH]c2ccccc12 | 50%
CO/C(=C\C=C\c1cc2cc(Cl)c(Cl)cc2[nH]1)C(=O)NCCCN1CCN(c2cccc(CCCO)c2)CC1 | 36%
Cl.N=C(N)NN=Cc1ccc2ccc3ccccc3c2c1 | 89%
COc1cccc(-c2nn(C)c3sc(C(=O)NCCN(C)Cc4ccccc4)cc23)c1 | 26%
CCCC[C@H](NC(=O)OC(C)(C)C)C(=O)Nc1ccc(Cc2ccc(NC(=O)[C@H](CCCC)NC(=O)OC(C)(C)C)cc2)cc1 | 71%
COc1ccc2nccc([C@@H](O)CN3CCC(NCc4cc5cc(OC(F)(F)F)ccc5[nH]4)CC3)c2c1.O=C(O)C(=O)O | 82%
Fc1ccc2[nH]c(-c3ccc(-c4ccc(CN5CCN(c6ccncc6)CC5)cc4)cc3)nc2c1.O=C(O)C(F)(F)F | 100%

SMILES | Inhibition
CN(C)CCOc1ccc(-c2cc(-c3ccc(Cl)c(O)c3)c(-c3ccncc3)o2)cc1.Cl | 99%
Cc1ccccc1CNc1noc(-c2sccc2Br)n1 | 88%
CC(C)(CNCc1cccc(Oc2cccc(C(F)(F)F)c2)c1)c1nc(-c2ccnc(N)n2)c(-c2ccc(Cl)c(O)c2)[nH]1.Cl | 98%
COc1ccc(CN(C)CCCc2ccc(NC(=O)c3cccc4c(=O)c5cccc(F)c5[nH]c34)cc2)cc1OC | 94%
CC(CCc1ccccc1)NCC(O)c1cccc(C(F)(F)F)c1.Cl (stereo unspecified) | 98%
Cc1ccc(-c2nnc3c4ccccc4c(C)nn23)cc1S(=O)(=O)N1CCN(CCO)CC1 | 62%
Cc1noc(C)c1-c1cccc(CNCc2cccc(-c3csc(-c4nc5ccccc5[nH]4)c3)c2)c1.O=C(O)C(F)(F)F | 74%
Cc1cnc(Nc2ccccc2)nc1N[C@@H](CCCN)C(=O)Nc1ccccc1.O=C(O)C(F)(F)F | 0%
COc1ccc(CCNc2nc(N)c3cc(OC)c(OC)cc3n2)cc1.Cl | 1%
COC(=O)c1cccc(CNCc2ccc(-c3ccc(-c4nc5cc(F)ccc5[nH]4)cc3)cc2)c1.O=C(O)C(F)(F)F | 95%
CCc1cn2c3c(cc(C(=O)N[C@@H](Cc4ccccc4)[C@H](O)CNC4CCCCC4)cc13)N(CC)S(=O)(=O)CC2.O=CO | 98%
Cc1ccn2cc(-c3ccc(NC(=O)c4ccc(Br)o4)cc3)nc2c1 | 41%
Cc1ccc(C(NC(=O)Cc2ccccc2)c2ccc3cccnc3c2O)cc1 (stereo unspecified) | 77%
Nc1ncnc2cc(-c3cccc(NC(=O)Nc4ccccc4)c3)sc12 | 33%
CCOc1ccc(C(Cc2ccccc2)NC(=O)c2cccnc2)cc1OCC (stereo unspecified) | 98%
Cc1cc(NCC(C)C)c2[nH]nc(-c3ccccc3)c2n1 | 30%
CN(C)CCOc1ccc(-c2cc(-c3ccncc3)c(-c3ccc(Cl)c(O)c3)[nH]2)cc1.Cl | 100%
CCN(CC)c1nc(Nc2cc(C)ccc2C)nc(Nc2ccccc2O)n1 | 99%
Cn1nccc1C(=O)NCCNCc1ccc(-c2ccc(-c3nc4cc(C(F)(F)F)ccc4[nH]3)s2)cc1.O=C(O)C(F)(F)F | 99%
